In PubChem BioAssay one finds growth inhibition, inhibition and outcome data, which are given here for 20 molecules.

SMILES strings stand for the structures. A number with no mark means an inactive call. For some of these results: Entries with a potency or affinity are not part of this list. Calls of active or inactive are those of the source. Unless noted, the rule behind the calls is not given here.

Assay [1] can be described thus: antimalarial activity against Dd2 strain (AID 2302;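 active = growth inhibition above 50% at the single 2 µM test dose, taken to imply half-maximal potency below 2 µM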;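 note: 0% = DMSO untreated growth and 100% = chloroquine plus artemisinin killed control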). Conditions: P. falciparum Dd2 in RBCs, LDH growth readout, 72 h; at 2 µM; stronger effect = higher value.
The nature of assay [2]: human hepatoma cell viability loss – ATP luminescence, cytotoxicity control for P. falciparum antimalarial project, primary screen (AID 2303;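 active = inhibition above 50%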;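 note: 0% = DMSO wells and 100% = digitonin-killed cells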). As to conditions: HepG2 viability, 24-48 h, at 10 µM, stronger effect = higher value.
Assay [3] addresses L-lactate dehydrogenase (Plasmodium falciparum (isolate CDC / Honduras)) (UniProt Q27743). The assay can be described thus: PfLDH activity inhibition – cell lysate, 3D7 strain, counter-screen for P. falciparum growth inhibition project (AID 2304).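 Note: 0% = vehicle and 100% = reference inhibitor.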 As to conditions: P. falciparum 3D7 crude extract, LDH APAD/NBT absorbance; at 2 µM; stronger effect = higher value.
Assay [4] can be described thus: inhibition of 3D7 malaria parasite growth – strain 3D7 (AID 2306).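 Note: 0% = DMSO wells and 100% = chloroquine plus artemisinin control wells.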 Conditions: P. falciparum 3D7 erythrocytic growth, LDH absorbance, 72 h; at 2 µM; stronger effect = higher value.
The target of assay [5] is Calcium-dependent protein kinase 1 (Plasmodium falciparum (isolate 3D7)) (UniProt P62344). The assay can be described thus: PfCDPK1 kinase inhibitors, biochemical, TCAMS library (AID 1159585; cut-off not given, nearly all actives have IC50 up to about 0.98 µM;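 note: inhibitors leave more ATP so luminescence rises with inhibition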). As to conditions: recombinant PfCDPK1, Kinase-Glo ATP depletion luminescence. A general note: Kinase-Glo measures the ATP left after a reaction by luminescence.
Chain of Calcium-dependent protein kinase 1 (Plasmodium falciparum (isolate 3D7)) (P62344 whole entry, looked up): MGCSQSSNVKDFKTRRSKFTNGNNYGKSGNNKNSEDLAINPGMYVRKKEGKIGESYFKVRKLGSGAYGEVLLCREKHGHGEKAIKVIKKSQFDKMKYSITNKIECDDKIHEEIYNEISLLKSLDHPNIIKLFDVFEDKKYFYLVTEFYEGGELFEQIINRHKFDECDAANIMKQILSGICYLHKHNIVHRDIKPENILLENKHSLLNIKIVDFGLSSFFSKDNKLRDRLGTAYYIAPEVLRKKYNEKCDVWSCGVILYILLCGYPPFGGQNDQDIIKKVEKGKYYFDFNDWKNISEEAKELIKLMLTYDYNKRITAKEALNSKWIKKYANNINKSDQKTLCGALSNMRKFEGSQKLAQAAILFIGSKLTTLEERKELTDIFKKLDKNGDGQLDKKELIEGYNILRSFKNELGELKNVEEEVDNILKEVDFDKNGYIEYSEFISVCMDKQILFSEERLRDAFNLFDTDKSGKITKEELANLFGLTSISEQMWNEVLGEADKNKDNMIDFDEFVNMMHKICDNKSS
The target of assay [6] is Plasmodium falciparum protein kinase 6 (PK6, PF3D7_1337100) (UniProt Q8IDW1). Put plainly: PfPK6 kinase inhibitors, biochemical, TCAMS library (AID 1159586). As to conditions: recombinant PfPK6, Kinase-Glo ATP depletion luminescence.
Chain of Plasmodium falciparum protein kinase 6 (PK6, PF3D7_1337100) (Q8IDW1 1-305): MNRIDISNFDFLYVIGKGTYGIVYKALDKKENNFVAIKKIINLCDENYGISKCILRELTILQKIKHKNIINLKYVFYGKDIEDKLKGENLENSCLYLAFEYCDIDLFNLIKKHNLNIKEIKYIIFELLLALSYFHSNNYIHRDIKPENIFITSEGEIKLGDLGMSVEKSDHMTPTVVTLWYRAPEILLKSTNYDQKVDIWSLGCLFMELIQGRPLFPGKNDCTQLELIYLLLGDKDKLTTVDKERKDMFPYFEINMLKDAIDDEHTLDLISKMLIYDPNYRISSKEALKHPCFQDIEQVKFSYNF
Assay [7] addresses Protein kinase 7 (PK7), Plasmodium falciparum 3D7 (PF3D7_0213400) (UniProt Q7YTF7). The assay can be described thus: inhibition of Plasmodium PK7 catalytic activity – biochemical, TCAMS antimalarial set, Kinase-Glo luminescence (AID 1159587). As to conditions: recombinant PfPK7, Kinase-Glo ATP depletion luminescence.
Assay [8] has as its target Calcium-dependent protein kinase 4 (Plasmodium falciparum (isolate 3D7)) (UniProt Q8IBS5). The assay can be described thus: PfCDPK4 kinase inhibitors, biochemical, TCAMS library (AID 1159588; cut-off not given, nearly all actives have IC50 up to about 0.91 µM). As to conditions: recombinant PfCDPK4, Kinase-Glo ATP depletion luminescence.

Usually inhibition stands for the change of the read-out against control, counted positive when it falls.

Chain of L-lactate dehydrogenase (Plasmodium falciparum (isolate CDC / Honduras)) (Q27743 whole entry, looked up): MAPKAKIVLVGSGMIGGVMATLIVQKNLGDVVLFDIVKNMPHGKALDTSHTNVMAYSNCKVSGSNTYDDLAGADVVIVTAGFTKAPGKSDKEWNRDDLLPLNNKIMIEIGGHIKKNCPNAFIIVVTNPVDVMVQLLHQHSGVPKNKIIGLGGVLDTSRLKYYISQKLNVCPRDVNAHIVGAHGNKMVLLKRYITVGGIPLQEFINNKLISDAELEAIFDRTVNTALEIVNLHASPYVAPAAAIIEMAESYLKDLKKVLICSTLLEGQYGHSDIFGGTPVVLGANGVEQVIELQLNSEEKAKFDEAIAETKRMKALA
Chain of Calcium-dependent protein kinase 4 (Plasmodium falciparum (isolate 3D7)) (Q8IBS5 whole entry, looked up): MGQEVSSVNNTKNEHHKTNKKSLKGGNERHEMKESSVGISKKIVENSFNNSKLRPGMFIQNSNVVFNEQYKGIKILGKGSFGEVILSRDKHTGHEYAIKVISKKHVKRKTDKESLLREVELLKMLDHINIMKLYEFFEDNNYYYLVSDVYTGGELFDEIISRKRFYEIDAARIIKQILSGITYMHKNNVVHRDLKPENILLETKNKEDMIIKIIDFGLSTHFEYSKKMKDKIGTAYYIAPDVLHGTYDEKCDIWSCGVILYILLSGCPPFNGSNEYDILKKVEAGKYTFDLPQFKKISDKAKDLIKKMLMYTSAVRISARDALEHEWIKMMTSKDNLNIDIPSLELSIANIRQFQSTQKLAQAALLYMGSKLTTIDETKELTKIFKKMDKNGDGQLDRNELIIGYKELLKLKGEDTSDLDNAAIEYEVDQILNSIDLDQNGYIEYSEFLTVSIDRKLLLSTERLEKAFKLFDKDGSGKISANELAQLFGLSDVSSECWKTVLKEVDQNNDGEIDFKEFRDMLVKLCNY
Chain of Protein kinase 7 (PK7), Plasmodium falciparum 3D7 (PF3D7_0213400) (Q7YTF7 1-343): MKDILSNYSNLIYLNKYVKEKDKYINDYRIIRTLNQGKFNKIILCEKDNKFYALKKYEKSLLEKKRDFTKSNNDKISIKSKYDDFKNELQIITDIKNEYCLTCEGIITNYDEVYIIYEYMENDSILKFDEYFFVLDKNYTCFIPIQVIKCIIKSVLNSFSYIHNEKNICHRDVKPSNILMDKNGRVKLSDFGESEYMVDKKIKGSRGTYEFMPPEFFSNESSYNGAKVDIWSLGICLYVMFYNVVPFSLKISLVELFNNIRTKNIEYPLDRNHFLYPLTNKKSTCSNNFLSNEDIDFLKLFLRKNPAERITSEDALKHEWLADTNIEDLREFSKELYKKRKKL

Turning to `NC(N)=NCCCN(Cc1ccccc1)c1ccc(Cl)cc1`, the growth inhibition is 98% (active) in assay [1] and 100% (active) in assay [4]. In addition, the results for the inhibition in assay [2] and in assay [3] were -9% and -7%, respectively. Also, the result in assay [5], in assay [6], in assay [7] and in assay [8] was inactive.
Turning to `NC(=O)c1cccc(C(=O)Nc2ccc(-c3cccc(-c4nc5ccc(F)cc5[nH]4)c3)cc2)c1`, the growth inhibition in assay [1] was 5%; in assay [4], 94% (active). Besides, the inhibition in assay [2] was 45%; in assay [3], -5%. In addition, the result in assay [5], in assay [6], in assay [7] and in assay [8] was inactive.
For the molecule `C[C@@H]1CC[C@H](NC(=O)[C@H](CC2CCCC2)NC(=O)N2CCNCC2)C(=O)CN1S(=O)(=O)c1ccccn1`, the values for the growth inhibition in assay [1] and in assay [4] were 19% and 84% (active), respectively. Moreover, the inhibition in assay [2] is 5%; in assay [3], -2%. Moreover, the outcome in assay [5], in assay [6], in assay [7] and in assay [8] was inactive.
In the case of `Cc1nc(N)nc(N)c1-c1cccc(Cl)c1`, the growth inhibition is -1% in assay [1] and 88% (active) in assay [4]. In addition, the inhibition in assay [2] is 60% (active); in assay [3] it was 2%. In addition, the outcome in assay [5], in assay [6], in assay [7] and in assay [8] was inactive.
Take `Cc1ccccc1OCC(=O)Nc1ccc(-c2nc3cc4ccccc4cc3[nH]2)cc1`: the growth inhibition was 51% (active) in assay [1] and 102% (active) in assay [4]. Further, the values for the inhibition in assay [2] and in assay [3] were 24% and 2%, respectively. Further, the result in assay [5], in assay [6], in assay [7] and in assay [8] was inactive.
With `CCOc1cccc2nc(NCCCNCc3ccc(Cl)c(Cl)c3)cc(NCCCNCc3ccc(Cl)c(Cl)c3)c12`, the growth inhibition in assay [1] was 58% (active); in assay [4], 98% (active). Further, the inhibition in assay [2] is 96% (active); in assay [3], -5%. Further, the outcome in assay [5], in assay [6], in assay [7] and in assay [8] was inactive.
In the case of `O=C(NCCN1CCC(c2ncc(-c3ccccc3)o2)CC1)c1ccc(NC(=O)c2ccc(Cl)cc2)cc1`, the growth inhibition in assay [1] was 80% (active); in assay [4], 101% (active). Moreover, the inhibition was 32% in assay [2] and -7% in assay [3]. In addition, the result in assay [5], in assay [6], in assay [7] and in assay [8] was inactive.
Regarding `CC(C)N1CCC(NC(=O)N2CCCN(c3ncnc4cc(-c5ccc(Cl)cc5)sc34)CC2)CC1`, the results for the growth inhibition in assay [1] and in assay [4] were 7% and 81% (active), respectively. The inhibition in assay [2] was 6%; in assay [3], 7%. In addition, the outcome in assay [5], in assay [6], in assay [7] and in assay [8] was inactive.
Regarding `c1nc2nc3c(c(Nc4ccc5c(c4)CCC5)n2n1)CCC3`, the growth inhibition in assay [1] is 70% (active); in assay [4], 87% (active). In addition, the inhibition in assay [2] was -1%; in assay [3], -5%. For the same molecule, the result in assay [5], in assay [6], in assay [7] and in assay [8] was inactive.
With `CCCc1cc(Cc2cnc(N)nc2N)cc(CC)c1O`, the growth inhibition in assay [1] is -3%; in assay [4] it was 87% (active). Besides, the inhibition in assay [2] was 56% (active); in assay [3], -3%. Further, the result in assay [5], in assay [6], in assay [7] and in assay [8] was inactive.
Consider `CN(C)CCNCc1cccc(-c2ccc3c(Nc4cc(O)c(Cl)cc4F)ccnc3c2)c1`, for which the growth inhibition in assay [1] was 59% (active); in assay [4], 99% (active). Further, the values for the inhibition in assay [2] and in assay [3] were 6% and 3%, respectively. In addition, the outcome in assay [5], in assay [6], in assay [7] and in assay [8] was inactive.
For `CC(C)NCc1ccc(OCc2cccc(COc3ccc(CNC(C)C)cc3I)c2)c(I)c1`, the growth inhibition is 92% (active) in assay [1] and 101% (active) in assay [4]. The inhibition was 100% (active) in assay [2] and 6% in assay [3]. Moreover, the result in assay [5], in assay [6], in assay [7] and in assay [8] was inactive.
For `CCOCCCNc1sc(S(=O)(=O)c2ccccc2)nc1S(=O)(=O)c1ccc(C)cc1`, the growth inhibition was 87% (active) in assay [1] and 96% (active) in assay [4]. Further, the values for the inhibition in assay [2] and in assay [3] were -8% and 1%, respectively. Moreover, the result in assay [5], in assay [6], in assay [7] and in assay [8] was inactive.
As for `OCC1CCN(Cc2cccc(-c3ccc(-c4nc5ccc(C(F)(F)F)cc5[nH]4)s3)c2)CC1`, the growth inhibition in assay [1] is 90% (active); in assay [4], 99% (active). The results for the inhibition in assay [2] and in assay [3] were -6% and -9%, respectively. Also, the result in assay [5], in assay [6], in assay [7] and in assay [8] was inactive.
With `CCOC(=O)CN1Cc2cc(NCc3ccc4ccc5nc(C)[nH]c(=O)c5c4c3)ccc2C1=O`, the growth inhibition is 91% (active) in assay [1] and 84% (active) in assay [4]. Further, the values for the inhibition in assay [2] and in assay [3] were 40% and 1%, respectively. Also, the outcome in assay [5], in assay [6], in assay [7] and in assay [8] was inactive.
On to `O=C(Nc1ccc(-c2cccc(-c3nc4ccc(F)cc4[nH]3)c2)cc1)c1cnn2cccnc12`, for which the growth inhibition in assay [1] is 25%; in assay [4], 98% (active). Further, the inhibition in assay [2] is 10%; in assay [3] it was -1%. For the same molecule, the result in assay [5], in assay [6], in assay [7] and in assay [8] was inactive.
For `Cc1ccc(Nc2nc3cc(Nc4ccnc(Nc5ccc(CS(C)(=O)=O)cc5)n4)ccc3o2)cc1`, the figures for the growth inhibition in assay [1] and in assay [4] were 66% (active) and 99% (active), respectively. The inhibition was 54% (active) in assay [2] and 2% in assay [3]. Moreover, the result in assay [5], in assay [6], in assay [7] and in assay [8] was inactive.
Take `NC1CCN(Cc2ccc(-c3ccc(-c4nc5ccc(F)cc5[nH]4)cc3)cc2)C1` (stereo not given): the values for the growth inhibition in assay [1] and in assay [4] were 99% (active) and 98% (active), respectively. Moreover, the inhibition was 41% in assay [2] and -3% in assay [3]. Besides, the outcome in assay [5], in assay [6], in assay [7] and in assay [8] was inactive.
Take `N=C(N)c1ccc(NC(=O)Cc2nc3ccc(C(=N)N)cc3[nH]2)cc1`: the growth inhibition in assay [1] is 81% (active); in assay [4], 87% (active). The inhibition in assay [2] is 4%; in assay [3], 2%. In addition, the result in assay [5], in assay [6], in assay [7] and in assay [8] was inactive.
As to `O=C(/C=C/c1ccc(Cl)c(Cl)c1)NCCCCCN1CCCC(CNC(=O)Nc2ccc(C(F)(F)F)cc2)C1` (stereo not given), the values for the growth inhibition in assay [1] and in assay [4] were 7% and 100% (active), respectively. For the same molecule, the figures for the inhibition in assay [2] and in assay [3] were 27% and -9%, respectively. Further, the result in assay [5], in assay [6], in assay [7] and in assay [8] was inactive.
